Data reported in PubChem BioAssay AID1159580 (chemical genetic matrix, 2015).
Hit rate of the full screen: of about 5,500 compounds, about 2,000 (36%) were called active. About 18% were inconclusive and are not listed. No stated cut-off is given here; in the data, active means normalized growth mostly below about 0.91 (no sharp cut-off); inconclusive means no clear call, values can overlap the other calls; inactive means mostly above about 0.92. Some of the results follow.

Assay: chemical genetic growth profiling, strain panel (AID 1159580);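 further: tested at 20 µM; growth read once vehicle control cultures reached saturation at 30 °C; 1 = growth at the plate median or of vehicle wells; lower values mean less growth of the strain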
Conditions: growth OD

Measured: normalized growth

C=C[C@H]1CN2CC[C@H]1C[C@H]2[C@H](O)c1ccnc2ccccc12
inactive: S. cerevisiae deletion strains, locus YJR075W, strain HOC1, hits give low values 1.02 | S. cerevisiae deletion strains, locus YKL009W, strain mrt4, hits give low values 1.01 | S. cerevisiae deletion strains, locus YKL068W, hits give low values 0.982 | S. cerevisiae deletion strains, locus YKL085W, strain MDH1 (second series), hits give low values 0.991 | S. cerevisiae deletion strains, locus YKL085W, strain MDH1, hits give low values 0.991 | S. cerevisiae deletion strains, locus YKL160W, strain elf1, hits give low values 0.989 | S. cerevisiae deletion strains, locus YKL190W, strain CNB1, hits give low values 0.986 | S. cerevisiae deletion strains, locus YKR001C, strain vps1, hits give low values 0.967 | S. cerevisiae deletion strains, locus YKR026C, strain gcn3, hits give low values 1 | S. cerevisiae deletion strains, locus YKR091W, strain srl3, hits give low values 1 | S. cerevisiae deletion strains, locus YLL001W, strain dnm1, hits give low values 0.972 | S. cerevisiae deletion strains, locus YLL026W, hits give low values 0.994 | S. cerevisiae deletion strains, locus YLL041C, strain sdh2, hits give low values 1 | S. cerevisiae deletion strains, locus YLR027C, strain aat2, hits give low values 1 | S. cerevisiae deletion strains, locus YLR039C, strain RIC1, hits give low values 0.99 | S. cerevisiae deletion strains, locus YLR058C, strain SHM2, hits give low values 1 | S. cerevisiae deletion strains, locus YLR102C, strain apc9, hits give low values 0.976 | S. cerevisiae deletion strains, locus YLR113W, strain HOG1, hits give low values 0.941 | S. cerevisiae deletion strains, locus YLR221C, strain rsa3, hits give low values 0.989 | S. cerevisiae deletion strains, locus YLR258W, strain gsy2, hits give low values 1.01 | S. cerevisiae deletion strains, locus YLR262C, strain YPT6 (second series), hits give low values 0.975 | S. cerevisiae deletion strains, locus YLR262C, strain YPT6, hits give low values 0.966 | S. cerevisiae deletion strains, locus YLR268W, strain sec22, hits give low values 0.981 | S. cerevisiae deletion strains, locus YLR320W, strain mms22, hits give low values 0.999 | S. cerevisiae deletion strains, locus YLR330W, strain CHS5, hits give low values 1 | S. cerevisiae deletion strains, locus YLR342W, strain FKS1 (second series), hits give low values 0.995 | S. cerevisiae deletion strains, locus YLR342W, strain FKS1, hits give low values 0.985 | S. cerevisiae deletion strains, locus YLR357W, strain rsc2, hits give low values 0.986 | S. cerevisiae deletion strains, locus YLR370C, strain arc18, hits give low values 0.995 | S. cerevisiae deletion strains, locus YLR371W, strain rom2, hits give low values 0.967 | S. cerevisiae deletion strains, locus YLR384C, strain iki3, hits give low values 0.988 | S. cerevisiae deletion strains, locus YLR418C, strain cdc73, hits give low values 1.03 | S. cerevisiae deletion strains, locus YML016C, strain PPZ1, hits give low values 1.01 | S. cerevisiae deletion strains, locus YML032C, strain rad52, hits give low values 0.97 | S. cerevisiae deletion strains, locus YML120C, strain ndi1, hits give low values 0.992 | S. cerevisiae deletion strains, locus YML124C, strain tub3, hits give low values 0.975 | S. cerevisiae deletion strains, locus YMR058W, strain fet3, hits give low values 0.983 | S. cerevisiae deletion strains, locus YMR078C, strain ctf18, hits give low values 0.965 | S. cerevisiae deletion strains, locus YMR125W, strain sto1, hits give low values 1 | S. cerevisiae deletion strains, locus YMR129W, hits give low values 1 | S. cerevisiae deletion strains, locus YMR205C, strain PFK2, hits give low values 1 | S. cerevisiae deletion strains, locus YMR223W, strain ubp8, hits give low values 0.978 | S. cerevisiae deletion strains, locus YMR231W, strain pep5, hits give low values 0.995 | S. cerevisiae deletion strains, locus YMR263W, strain SAP30, hits give low values 0.987 | S. cerevisiae deletion strains, locus YMR307W, strain GAS1, hits give low values 0.986 | S. cerevisiae deletion strains, locus YNL067W, strain RPL9B, hits give low values 1.01 | S. cerevisiae deletion strains, locus YNL071W, strain lat1, hits give low values 1 | S. cerevisiae deletion strains, locus YNL128W, strain TEP1, hits give low values 1.03 | S. cerevisiae deletion strains, locus YNL153C, strain GIM3, hits give low values 1.01 | S. cerevisiae deletion strains, locus YNL183C, strain NPR1, hits give low values 0.927 | S. cerevisiae deletion strains, locus YNL209W, strain ssb2, hits give low values 1.01 | S. cerevisiae deletion strains, locus YNL233W, strain BNI4, hits give low values 0.999 | S. cerevisiae deletion strains, locus YNL248C, strain rpa49, hits give low values 1.02 | S. cerevisiae deletion strains, locus YNL250W, strain rad50, hits give low values 0.989 | S. cerevisiae deletion strains, locus YNL271C, strain bni1, hits give low values 0.993 | S. cerevisiae deletion strains, locus YNL298W, strain CLA4, hits give low values 0.98 | S. cerevisiae deletion strains, locus YNL307C, strain MCK1, hits give low values 0.981 | S. cerevisiae deletion strains, locus YNL322C, strain KRE1 (second series), hits give low values 0.99 | S. cerevisiae deletion strains, locus YNL322C, strain KRE1, hits give low values 1 | S. cerevisiae deletion strains, locus YNR049C, strain mso1, hits give low values 1 | S. cerevisiae deletion strains, locus YNR052C, strain pop2, hits give low values 0.959 | S. cerevisiae deletion strains, locus YOL006C, strain TOP1, hits give low values 1.07 | S. cerevisiae deletion strains, locus YOL012C, strain htz1 0.823 | S. cerevisiae deletion strains, locus YOL147C, strain pex11, hits give low values 0.971 | S. cerevisiae deletion strains, locus YOR001W, strain rrp6, hits give low values 0.978 | S. cerevisiae deletion strains, locus YOR061W, strain CKA2, hits give low values 1.01 | S. cerevisiae deletion strains, locus YOR069W, strain VPS5, hits give low values 1.01 | S. cerevisiae deletion strains, locus YOR070C, strain gyp1, hits give low values 1 | S. cerevisiae deletion strains, locus YOR080W, strain dia2, hits give low values 0.99 | S. cerevisiae deletion strains, locus YOR083W, strain WHI5, hits give low values 0.948 | S. cerevisiae deletion strains, locus YOR106W, strain vam3, hits give low values 0.994 | S. cerevisiae deletion strains, locus YOR136W, strain idh2, hits give low values 0.973 | S. cerevisiae deletion strains, locus YOR144C, strain elg1, hits give low values 0.972 | S. cerevisiae deletion strains, locus YOR184W, strain ser1, hits give low values 0.977 | S. cerevisiae deletion strains, locus YOR231W, strain MKK1, hits give low values 0.972 | S. cerevisiae deletion strains, locus YOR265W, strain rbl2, hits give low values 0.994 | S. cerevisiae deletion strains, locus YOR270C, strain vph1, hits give low values 1.02 | S. cerevisiae deletion strains, locus YOR290C, strain snf2, hits give low values 0.996 | S. cerevisiae deletion strains, locus YOR316C, strain cot1, hits give low values 0.984 | S. cerevisiae deletion strains, locus YPL051W, strain arl3, hits give low values 1 | S. cerevisiae deletion strains, locus YPL055C, strain LGE1, hits give low values 1.01 | S. cerevisiae deletion strains, locus YPL078C, strain atp4, hits give low values 0.99 | S. cerevisiae deletion strains, locus YPL106C, strain sse1, hits give low values 0.994 | S. cerevisiae deletion strains, locus YPL240C, strain hsp82, hits give low values 1.01 | S. cerevisiae deletion strains, locus YPL241C, strain CIN2, hits give low values 0.992 | S. cerevisiae deletion strains, locus YPL256C, strain CLN2, hits give low values 0.97 | S. cerevisiae deletion strains, locus YPR119W, strain clb2, hits give low values 0.98 | S. cerevisiae deletion strains, locus YPR141C, strain kar3, hits give low values 0.983 | S. cerevisiae deletion strains, locus YPR163C, strain tif3, hits give low values 0.977 | S. cerevisiae deletion strains, locus YPR167C, strain met16, hits give low values 0.989 | S. cerevisiae deletion strains, strain wtn01, hits give low values 0.976 | S. cerevisiae strains, strain wild type, hits give low values 1
